Laboratory results published in PubChem BioAssay AID2796 (The Scripps Research Institute Molecular Screening Center, 2010).
In all, about 320,000 compounds went through this assay and about 8,000 (2.5%) were called active. Cut-off read from the data, not from the text of the source: active = activation above about 47%; inactive = the rest. For the sample, actives were picked, then their nearest neighbours and some compounds at random.

What follows are compounds tested against Aryl hydrocarbon receptor (Homo sapiens) (UniProt P35869) (assay: AHR activators, primary screen, cell-based, luminescence, luciferase reporter, human (AID 2796;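 note: 0% = vehicle wells and 100% = reference agonist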)). Conditions: AHR-responsive luciferase reporter cells, at 5 µM, hits give high values.
Chain of Aryl hydrocarbon receptor (Homo sapiens) (P35869 whole entry, looked up): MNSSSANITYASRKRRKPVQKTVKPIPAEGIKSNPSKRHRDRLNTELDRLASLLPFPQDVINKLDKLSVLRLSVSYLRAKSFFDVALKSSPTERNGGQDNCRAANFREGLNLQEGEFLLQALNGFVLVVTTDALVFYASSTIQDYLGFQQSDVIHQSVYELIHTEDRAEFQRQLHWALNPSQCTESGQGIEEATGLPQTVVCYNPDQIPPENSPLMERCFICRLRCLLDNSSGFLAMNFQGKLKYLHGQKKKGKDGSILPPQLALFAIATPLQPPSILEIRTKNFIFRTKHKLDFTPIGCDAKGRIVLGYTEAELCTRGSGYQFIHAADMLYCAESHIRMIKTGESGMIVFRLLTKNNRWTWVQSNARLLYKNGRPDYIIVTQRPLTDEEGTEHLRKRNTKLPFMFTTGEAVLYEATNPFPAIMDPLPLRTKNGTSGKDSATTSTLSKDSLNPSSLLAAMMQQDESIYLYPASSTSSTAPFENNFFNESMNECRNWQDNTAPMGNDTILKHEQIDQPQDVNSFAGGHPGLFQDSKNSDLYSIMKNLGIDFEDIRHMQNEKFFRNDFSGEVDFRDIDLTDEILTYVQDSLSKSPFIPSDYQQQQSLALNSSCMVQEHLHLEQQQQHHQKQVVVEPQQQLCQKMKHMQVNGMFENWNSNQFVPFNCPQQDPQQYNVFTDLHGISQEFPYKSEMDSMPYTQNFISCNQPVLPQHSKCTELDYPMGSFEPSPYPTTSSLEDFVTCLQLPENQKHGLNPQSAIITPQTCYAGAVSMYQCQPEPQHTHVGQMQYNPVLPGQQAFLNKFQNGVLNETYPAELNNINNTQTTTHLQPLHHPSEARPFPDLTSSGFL

SMILES	activation
CCOC(=O)N1CCC(Nc2c(NCCCN3CCN(c4ccc(OC)cc4)CC3)c(=O)c2=O)CC1	1.99% (inactive)
N#C/C(=C1/CCCN1)c1ccccn1	0.38% (inactive)
O=C(N/N=C/c1ccco1)c1csc2c1CCCC2	8.16% (inactive)
COc1ccc(NC(=O)CNc2cc(S(=O)(=O)N3CCOCC3)ccc2N2CCOCC2)c(OC)c1	-1.67% (inactive)
O=C(CN1C(=O)NC2(CCCCCC2)C1=O)Nc1ccc([N+](=O)[O-])cc1	-2.64% (inactive)
CCC(c1nnnn1Cc1ccco1)N(CCc1ccccc1)Cc1cc2cccc(C)c2[nH]c1=O (centres undefined)	19.4% (inactive)
CN(C)c1ccnc(Nc2ccc(F)cc2)c1C#N	10.8% (inactive)
Cc1nc(-c2ccc([N+](=O)[O-])cc2)c(-c2ccccc2)o1	1.84% (inactive)
Cc1ccc(-c2csc(-c3c[nH]c4ccccc34)n2)cc1	74.3% (active)
O=C(CN1C(=O)NC2(CCCCCCC2)C1=O)NCc1ccc(F)cc1	2.09% (inactive)
Nc1c(C(=O)NCc2ccccc2)sc2nc3c(cc12)C(=O)CCC3	2.82% (inactive)
CCOC(=O)CSc1ccccn1	-0.06% (inactive)
CC1CCc2c(c3ccccc3[nH]c2=O)O1 (centres undefined)	45.7% (inactive)
COCc1c(C(=O)OCC(=O)Nc2ccc(OC(F)F)cc2)oc2ccccc12	-0.02% (inactive)
Cc1ccc(-c2nn(-c3ccccc3)cc2C(=O)NCCCN2CCCC2=O)cc1	1.15% (inactive)
O=C(COC(=O)C1CCCO1)Nc1nc(-c2ccc(F)cc2)cs1 (centres undefined)	-1.85% (inactive)
Brc1c(CSc2nncc3ccccc23)nc2ccccn12	48.9% (active)
N#CC(=C1CCCC1)c1nc(-c2ccc(Cl)cc2)cs1	4.95% (inactive)
O=C(CNC(=O)c1cc(=O)[nH]c2ccccc12)Nc1ccc(F)c(F)c1	70.8% (active)
COc1ccc(C(=O)Nc2cc(S(=O)(=O)N3CCCC3)ccc2Cl)cc1	3.58% (inactive)
CCOC(=O)CN1C(=O)C(=O)c2cc(C)ccc21	-0.46% (inactive)
COc1ccc2oc(N)c(C=O)c(=O)c2c1	-1.38% (inactive)
CCOC(=O)C1CCN(S(=O)(=O)c2c(C)noc2C)CC1	-0.3% (inactive)
Cc1ccc2nc(SCC(=O)NC3CCCC3)[nH]c2c1	42.2% (inactive)
COc1ccc(OC)c(S(=O)(=O)N2CCCC(C(=O)N3CCC(C(N)=O)CC3)C2)c1 (centres undefined)	-1.65% (inactive)

SMILES	activation
COc1ccc(Nc2nc(-c3ccccc3)cs2)cc1	91.8% (active)
CC(NC(=O)COC(=O)Cn1cc(C(F)(F)F)ccc1=O)c1ccccc1 (centres undefined)	-0.22% (inactive)
COc1cc(NC(=O)COC(=O)c2cnc(C)cn2)c(C)cc1[N+](=O)[O-]	49.4% (active)
COC(=O)c1sccc1NC(=S)Nc1ccc(C)cc1	1.83% (inactive)
Cc1cccc(NC(=O)Nc2ccc3c(c2)OCO3)n1	180% (active)
CCCCCC(=O)N1CCN(S(=O)(=O)c2ccc3c(c2)OCCCO3)CC1	1.73% (inactive)
COc1ccc(-c2csc(NC(=O)COC(=O)c3ccc(Br)o3)n2)cc1	15.7% (inactive)
COc1cccc(OC)c1C(=O)Nc1ccc2c(c1)n(C)c(=O)n2C	1.94% (inactive)
COc1ccc(-c2nn(-c3ccccc3)cc2/C=N/Nc2ccccn2)cc1OC	30.3% (inactive)
CCOC(=O)CNC(=O)N1c2ccccc2Sc2ccccc21	-1.17% (inactive)
CCN(CCn1cccn1)Cc1cn[nH]c1-c1ccc(OC)cc1F	1.96% (inactive)
COc1ccc(CCNC(=O)COc2ccc3c(c2)OCO3)cc1	10% (inactive)
Nc1ncnc2c1ncn2[C@@H]1O[C@H](CNCc2cccn2-c2nccs2)[C@@H](O)[C@H]1O	-1.49% (inactive)
O=C1c2ccccc2C(=O)N1c1cccc2ccccc12	0.6% (inactive)
CCNCCC(=O)N1c2ccccc2Sc2ccc(NC(=O)OCC)cc21	12.7% (inactive)
COc1ccc2oc(C(=O)OCC(=O)N(CC(C)C)c3c(N)n(Cc4ccccc4)c(=O)[nH]c3=O)c(C)c2c1	-3.35% (inactive)
COc1ccc(C)cc1-n1nnnc1SCc1nc2ccccc2c(=O)[nH]1	24.9% (inactive)
COc1cc(OC)c(N2CC(C(=O)Nc3cc(Cl)ccc3N3CCOCC3)CC2=O)cc1Cl (centres undefined)	-0.04% (inactive)
CSc1ncccc1C(=O)Nc1ccc2c(c1)OCO2	32.3% (inactive)
Cc1[nH]n(C(N)=S)c(=O)c1N=Nc1ccc(Cl)cc1Cl	55.6% (active)
C=CCNC(=S)NNC(=O)c1cc(Cl)ccc1OC	52.7% (active)
OC(c1ccc(Cl)cc1)C(CN1CCOCC1)c1ccccc1 (centres undefined)	2.39% (inactive)
COc1ccc2[nH]c(C(=O)Nc3ccccc3Cl)cc2c1	21% (inactive)
COc1ccc(C(=O)Nc2cccc(S(C)(=O)=O)c2)cc1	67.2% (active)
CCOc1cc(-c2cc(-c3ccc(NC(C)=O)cc3)nc(N)c2C#N)ccc1O	8.37% (inactive)

SMILES	activation
CCN1/C(=C/C(=S)Nc2ccccc2)Sc2ccccc21	60.2% (active)
COc1cc(C)ccc1OCC(=O)OCC(=O)c1ccc[nH]1	-3.4% (inactive)
S=c1nc2ccccc2c2nc(-c3cccnc3)[nH]n12	83.8% (active)
CC1(C)Oc2ccc(C(=O)N3CCOCC3)cc2N(CC(=O)Nc2ccccc2)C1=O	1.48% (inactive)
COc1ccccc1-c1sc2ccccc2c1-c1ccc(C(C)=O)cc1	42.1% (inactive)
CCOC(=O)C1CCN(c2ncnc3c2oc2ccc(Br)cc23)CC1	66.9% (active)
CC(NS(=O)(=O)c1ccccc1)c1n[nH]c(=S)n1-c1ccccc1 (centres undefined)	2.32% (inactive)
CC1CCc2c(nc3ncnn3c2Nc2ccc(OC(F)(F)F)cc2)C1 (centres undefined)	12.3% (inactive)
C/C(=N\NC(=O)c1cccc([N+](=O)[O-])c1)c1cccnc1	43% (inactive)
S=c1[nH]nc(COc2ccccc2)n1-c1ccccc1	-2.15% (inactive)
Cc1cc(Br)ccc1NC(=O)c1cnc(N2CCN(c3ccccn3)CC2)c2ccccc12	20.2% (inactive)
CC1CC(C)(C)CC2(C1)NC(=O)N(CC(=O)Nc1nccs1)C2=O (centres undefined)	2.2% (inactive)
COc1ccccc1NC(=O)C1=C(C)NC(=O)NC1c1ccc(C)s1 (centres undefined)	5.73% (inactive)
CCOC(=O)c1c(C)n(C)c2ccc(OC)c(NC(=O)CN3CCC4(CC3)OCCO4)c12	0.77% (inactive)
FC(F)(F)c1ccc(-n2cn[nH]c2=S)cc1	-2.71% (inactive)
CCOC(=O)N1CCC(NC(=O)CCc2cn(C)c3ccccc23)CC1	-3.32% (inactive)
O=C(c1ccc(N2CCOCC2)c([N+](=O)[O-])c1)N1CCN(S(=O)(=O)c2cccs2)CC1	-4.2% (inactive)
O=C(CSc1ccccn1)Nc1nc2c(ccc3ccccc32)s1	96.3% (active)
CCOC(=O)N1CCC(Nc2c(NCCCN3CCN(CC)CC3)c(=O)c2=O)CC1	0.42% (inactive)
CC(Sc1nc(-c2ccccc2)cc(C(F)(F)F)n1)C(=O)Nc1ccc2c(c1)OCO2 (centres undefined)	5.04% (inactive)
Cc1ccc(-c2nc(C#N)c(NCCCn3ccnc3)o2)cc1	124% (active)
O=C(CSc1nnc(SCc2ccc(F)cc2)s1)Nc1ccc(C(=O)O)cc1	-0.59% (inactive)
COc1cc(NC(=O)c2ccc(-c3csc(C)n3)cc2)c(OC)cc1Cl	98.4% (active)
N#Cc1ccc(C(=O)Nc2cccc3cccnc23)c(F)c1	-3.07% (inactive)
CN(CC(=O)Nc1ccc(OC(F)F)cc1)S(=O)(=O)/C=C/c1ccccc1	3.23% (inactive)

SMILES	activation
CC(=O)NCCC(=O)Nc1nc(-c2ccc3c(c2)OCCO3)cs1	40.4% (inactive)
CCc1ccc(Oc2nc([N+](=O)[O-])nn2C)cc1	-3.57% (inactive)
C=CCn1c(=NC(=O)c2ccc(S(=O)(=O)N3CCCC3)cc2)sc2cc(NC(C)=O)ccc21	1.47% (inactive)
Cn1c(NC(=O)c2ccccc2)nc2ccccc21	76.5% (active)
Cc1ccc(NC(=O)CSc2cccc3cccnc23)c(C)c1	10.7% (inactive)
CC(=O)N[C@@H](C)C(=O)N1CCC(n2nccc2NC(=O)CCCc2ccccc2)CC1	1.83% (inactive)
Cc1ccc(Nc2nc(-c3ccc(O)cc3O)cs2)nc1	16.5% (inactive)
Cc1cccc(N(C(=O)Cn2nnc(-c3ccc(C)o3)n2)C(C(=O)NC2CCCC2)c2ccncc2)c1 (centres undefined)	-1.02% (inactive)
O=C(CN1CCN(S(=O)(=O)c2cccc(Cl)c2)CC1)N1CCCCC1	-1.59% (inactive)
O=C(CC1Nc2ccccc2NC1=O)Nc1ccccc1 (centres undefined)	101% (active)
CC(=O)c1ccccc1OCc1ccc(C(=O)c2ccccc2)cc1	0.89% (inactive)
CC(=O)c1ccc(S(=O)(=O)N2CCN(c3nc4c(C)c(C)ccc4cc3C#N)CC2)cc1	-2.8% (inactive)
COc1ccc2sc(-c3ccc(S(C)(=O)=O)cc3)c(C#Cc3cncn3C)c2c1	39.3% (inactive)
CCN(CC)c1ccc(C(=O)N/N=C/c2ccc(N3CCOCC3)cc2)cc1	19% (inactive)
CC(OC(=O)c1cc2ccccc2[nH]1)C(=O)N(C)c1ccccc1 (centres undefined)	28.8% (inactive)
CC(NC(=O)CN(C)S(=O)(=O)c1ccc(F)cc1)C1CC2CCC1C2 (centres undefined)	-0.07% (inactive)
C=CCNC(=S)N1CCc2[nH]c3ccccc3c2C1	73.6% (active)
CCc1ccc(OCC(=O)OC(C)C(=O)NC2CC2)cc1 (centres undefined)	-4.56% (inactive)
CCc1nn(CCCC(=O)Nc2ccc(C)c(C)c2)c(=O)c2cc3occc3n12	4.33% (inactive)
Cc1ccc2nc(C)cc(N/N=C/c3ccc(F)cc3)c2c1	10.9% (inactive)
[O-][n+]1c2c(nn1-c1ccc(Cl)c(Cl)c1)-c1nonc1CC2	78.5% (active)
CCCCOc1ccc(CSC(=N)N)cc1[N+](=O)[O-]	15% (inactive)
CCOC(=O)c1cc(C#N)c(N2CCCCC2)nc1-c1ccccc1	13.2% (inactive)
CCOC(=O)c1nc(-c2ccc3c(c2)OCO3)[nH]c1C	102% (active)
